Compounds with a hit are over-represented: about 2.4% of the library has one in this group of screens.
Wnt bcat act: Wnt/beta-catenin pathway activators, primary screen, cell-based, plate reader, single point. Wnt/beta-catenin reporter cell assay, activator. hit rate 1.2% among 300,000. activation, % at 9.35 µM; in the data active means activation above about 30%, passing the limit was not always enough; inconclusive means no clear call, values can overlap the other calls;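 further: 0% = neutral control wells and 100% = positive control wells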
INS-1E GSIS act: GLuc luminescence reporter in INS-1E cells, primary screen for activators of glucose-dependent secretion of insulin. INS-1E GLuc reporter insulin secretion, 2-3 h. activation, % at 16.6 µM. hit rate 0.61% among 370,000. AID 743287, 2014;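 active means lowest replicate activation of at least 40%, so every replicate reaches that level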;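 further: 0% = median of neutral control wells and 100% = median of IBMX positive control wells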
NSD2 inh: NSD2 histone methyltransferase inhibitors, primary screen, biochemical, AlphaScreen, single concentration, set 2 | hit rate 0.54% among 310,000 | inhibition, % at 12.5 µM | NSD2 peptide methylation, 120 min | AID 743445, 2014
Dyrk1A ADPGlo: rat Dyrk1A kinase inhibitors, primary screen, biochemical, single point, plate reader; Dual specificity tyrosine-phosphorylation-regulated kinase 1A (Rattus norvegicus), Q63470; ADP-Glo luminescence, NFATc1 peptide; inhibition, % at 12.5 µM; hit rate 0.43% among 310,000; AID 504441, 2011;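 further: plate controls were vehicle with enzyme for no effect and no enzyme for full effect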
MITF TRPM1 HTS: activators of MITF-driven TRPM1 promoter reporter, primary screen, cell-based, SK-MEL-5, luciferase, single point | AID 588334, 2011 | hit rate 0.75% among 300,000 | activation, % at 12.5 µM | SK-MEL-5 TRPM1-promoter luciferase, 24 h; % of positive control, neutral wells = 0;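 active means mean activation of at least 80% with every replicate also reaching 80%; inconclusive means mean reaches 80% but some replicate falls short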;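 further: 0% = neutral control wells and 100% = parthenolide positive control wells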
miR122 inh: miR-122 Renilla sensor signal increase in Huh7, primary screen, miR-122 inhibitor project, cell-based, single point, plate reader. Huh7 miR-122 Renilla luciferase sensor, 48 h; neutral wells = 0, positive control = 100. activation (reporter increase), % at 12.5 µM. hit rate 0.3% among 340,000;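 active means mean replicate activation score at least 90 and every replicate individually at or above 90; inconclusive means only one of the two criteria met; inactive means neither criterion met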;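 further: higher luciferase means less miR-122 activity so hits act as miR-122 inhibitors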
* = called active by the depositor; ? = inconclusive; . = no result shown; [ ] = another dose, or the depositor's remark. Unless noted, no stated cut-off is given here; in the data, active means inhibition above about 50%; inactive means the rest.

SMILES	Wnt bcat act	INS-1E GSIS act	NSD2 inh	Dyrk1A ADPGlo	MITF TRPM1 HTS	miR122 inh
Oc1ccc(Cl)cc1N=Nc1ccccc1	4.5	11.5	12.9	2.9	.	-5.5
Cc1c(C(=O)NC2CCCCC2)oc2ccc(F)cc12	18.0	-4.3	-2.6	-4.0	37.2	-3.6
Cc1noc(C)c1NC(=O)Nc1ccc2c(c1)CC(=O)N([C@H](C)CO)C[C@@H](C)[C@@H](CN(C)C(=O)Nc1ccccc1)O2	.	11.0	.	.	.	4.3[16.7 µM]
CN1C(=O)c2cc(NC(=O)C3CC3)ccc2OC[C@H]2O[C@H](CC(=O)NCc3ccccc3F)CC[C@@H]21	.	7.2	.	.	.	32.3[16.7 µM]
Clc1ccc(CN=C2Nc3ccccc3CS2)cc1	63.6*	.	3.2	-4.7	.	-20.8
O=C(c1ccccc1)c1cnc(-c2ccc(Cl)cc2)s1	39.6*	.	-1.1	3.5	.	-22.4
CN1CCN(c2ccc(NC(=O)CSc3ccccc3)cc2F)CC1	38.2*	.	7.4	-7.9	.	15.6
Cc1cc(C(=O)CN2C(=O)c3cccc(N)c3C2=O)c(C)n1Cc1cccs1	19.8	.	-0.9	-0.8	106.5*	-2.8
COc1ccc(C2=NN(S(C)(=O)=O)C(c3ccc4nccnc4c3)C2)cc1 (centres undefined)	12.9	38.9	-2.7	1.3	38.4	.
O=C(c1cccc(F)c1)N1CC2(C1)[C@@H](c1ccccc1)[C@@H](CO)N2C(=O)C1CCC1	.	0.2	.	.	.	.
CCOC(=O)N1C/C(=C\c2ccccc2)C(=O)/C(=C/c2ccccc2)C1	-0.3	-16.6	1.3	.	-103.9	-5.6
O=C(c1cc(-c2ccc(Cl)cc2Cl)on1)N1CCOCC1	8.2	16.6	0.5	.	-9.9	.
Cc1ccc(-c2cn3cccc(C)c3n2)cc1	1.3	4.2	1.2	.	-5.7	.
CC(=O)Nc1ccc(C(=O)COC(=O)C2CC2C)c(F)c1 (centres undefined)	42.5*	0.3	-0.8	-2.9	106.8*	0.1
CCOC(=O)c1nc(SC)n(C)c1C(=O)OCC	-2.4	54.1*	-2.5	-2.0	5.6	.
COc1ccc(C(=O)CSc2nnc(-c3cccs3)n2-c2ccccc2)cc1	.	45.9*	-3.0	4.8	-7.9	-3.4
C[C@@H]1CCCCO[C@H](CN(C)C(=O)Nc2ccc3c(c2)OCO3)[C@H](C)CN([C@@H](C)CO)C(=O)c2cc(NC(=O)Cc3ccccc3)ccc2O1	.	-20.0	.	.	.	0.2[16.7 µM]
CC(C)C(=O)Nc1ccc2c(c1)C(=O)N(C)[C@@H]1CC[C@H](CC(=O)O)O[C@@H]1CO2	.	5.2	.	.	.	0.0[16.7 µM]
Cc1ccc(-c2ccc(C3[C@@H]4CN(Cc5cccc(F)c5)C[C@H]3N4)cc2)cc1 (some centres undefined)	.	997.4*	.	.	.	.
Nc1nonc1-n1nnc(C(=O)N/N=C/c2ccc(OCc3cccc(Cl)c3)cc2)c1CN1CCCCC1	20.5	12.2	-4.8	2.0	106.3*	.
COc1cccc(NC(=O)/C=C/c2ccco2)c1	68.3*	-38.3	2.8	.	73.0	.
CO[C@H]1CN(C)C(=O)c2ccc(NC(=O)CC(F)(F)F)cc2OC[C@@H](C)N(C(=O)C2CCCCC2)C[C@@H]1C	.	-5.4	.	.	.	.
Cc1[nH]c(=O)c(C(=O)/C=C/c2ccccc2F)c2c1CCCC2	-4.6	-17.7	18.9	-6.8	-84.1	182.5*
N#C[C@@H]1[C@H](c2ccc(C3=CCCCC3)cc2)[C@@H](CO)N1S(=O)(=O)c1cccc(F)c1	.	2.5	.	.	.	.
O=C(Nc1cccc(-c2cn3c(n2)SCC3)c1)c1ccc2ccccc2n1	41.5*	-4.2	-4.2	7.0	62.5	3.1
SMILES	Wnt bcat act	INS-1E GSIS act	NSD2 inh	Dyrk1A ADPGlo	MITF TRPM1 HTS	miR122 inh
CCC(=O)Nc1ccc2c(c1)OC[C@@H](C)N(CCc1ccccc1)C[C@H](C)[C@H](OC)CN(C)C2=O	.	-7.8	.	.	.	.
CCOc1ccc(-c2cn[nH]c2N)cc1	0.5	-3.2	-0.5	4.8	24.5	17.0
COC(=O)C1=C(C)N(Cc2cccc(C(F)(F)F)c2)C(=NCc2ccc(C(F)(F)F)cc2)NC1c1ccccc1 (centres undefined)	-21.4	501.0*	.	.	.	.
CN(C)C(=O)c1ccc(-c2ccc([C@@H]3[C@H]4CN(C(=O)C5CCC5)CC(=O)N4[C@H]3CO)cc2)cc1	.	-10.1	.	.	.	.
Cc1ccc(S(=O)(=O)Nc2c(C)ccc3nsnc23)cc1	.	.	0.1	6.0	.	138.0*
CCc1ccc(Nc2ncc3c(n2)CC(c2ccc(OC)cc2)CC3=O)cc1 (centres undefined)	.	.	3.9	0.6	.	-23.2
CC1CCC(C(C)C)C(OCC(O)CNC(C)c2ccccc2)C1 (centres undefined)	-3.1	199.4*	2.7	.	-53.6	.
CCOC(=O)c1cnc2c(c(C)nn2C)c1Oc1ccc(OC)cc1	49.2*	-2.2	-1.1	.	.	0.1
Cc1ccc(-c2[nH]ncc2/C=N/n2c(COc3ccccc3C)nc3ccccc3c2=O)cc1	25.4	197.1*	-2.5	-7.7	11.9	-4.0
O=C(c1cc(-c2cccc(O)c2)on1)N1CCCC1	26.2	11.7	-4.7	8.7	15.4	-0.6
Cc1ccc(-n2c(C)nc3ccsc3c2=O)cc1	1.0	-9.2	1.9	.	0.7	0.2
Cc1cccc(C(=O)NCCc2ccccc2)c1	?	11.5	-2.9	-3.1	104.5*	-4.6
Cc1noc(C)c1NC(=O)N(C)C[C@H]1Oc2ccc(NS(C)(=O)=O)cc2CC(=O)N([C@@H](C)CO)C[C@@H]1C	.	7.5	.	.	.	23.5[16.7 µM]
c1ccc(CSc2nnc(-c3cccs3)o2)cc1	.	11.6	-1.4	.	134.5*	1.2
Cc1ccsc1C(=O)Nc1nccs1	6.4	24.9	1.6	11.2	10.8	1.1
N/C(=N\OC(=O)c1ccc(Br)cc1)c1ccncc1	11.6	-4.3	-0.9	1.7	97.9*	-9.3
COc1cccc(CN2C[C@@H]3N[C@H](C2)C3c2ccc(-c3cccc(C#N)c3)cc2)c1 (some centres undefined)	.	-5.4	.	.	.	.
CCOc1ccc(Cl)cc1S(=O)(=O)NC1CCCC1	-2.0	2.8	-4.4	3.1	-0.6	114.1*
CC(C)(C)c1ccc(S(=O)(=O)N2CC(C(=O)O)Oc3ccc(Cl)cc32)cc1 (centres undefined)	2.1	141.6*	-0.9	0.1	-13.8	-0.9
Clc1ccc(OCc2cn3cccnc3n2)c2ncccc12	.	.	-0.2	2.0	34.9	-4.0
O=C(O)c1ccc(-n2ncc3c2/C(=C/c2cccc([N+](=O)[O-])c2)CC3)cc1	?	9.5	2.5	-4.7	138.3*	.
O=C(CN1C(=O)CCC1=O)Nc1cccc2c1C(=O)NC2=O	-0.6	40.8*	-1.5	2.2	-5.6	8.6
C[C@@H]1CN([C@@H](C)CO)C(=O)c2cccc(NS(=O)(=O)c3ccc(Cl)cc3)c2O[C@@H]1CN(C)Cc1ccc(C(=O)Nc2ccccc2N)cc1	.	14.6	.	.	.	129.3*[16.7 µM]
CCc1cccc(CC)c1NC(=O)CSc1nnc(C2CC2)n1C	3.7	44.6*	-0.1	-4.8	-7.8	0.4
Cc1ccc(CC(=O)N(Cc2ccccc2)c2ccccn2)cc1	-2.8	0.6	-3.0	-3.9	-4.5	118.1*

High-throughput results as filed in PubChem BioAssay.
